Screening data as filed in PubChem BioAssay.
D2 ag-1 = human D2 receptor agonism in beta-arrestin assay; P14416; DiscoveRx PathHunter D2 beta-arrestin, luminescence, 90 min; 100% = 57 uM dopamine signal; activation, % (concentration not given with the values); 0.084% of 360,000 active; in the data active means activation above about 40%; inconclusive means between about 15% and that limit
Target sequence (P14416 whole entry, looked up): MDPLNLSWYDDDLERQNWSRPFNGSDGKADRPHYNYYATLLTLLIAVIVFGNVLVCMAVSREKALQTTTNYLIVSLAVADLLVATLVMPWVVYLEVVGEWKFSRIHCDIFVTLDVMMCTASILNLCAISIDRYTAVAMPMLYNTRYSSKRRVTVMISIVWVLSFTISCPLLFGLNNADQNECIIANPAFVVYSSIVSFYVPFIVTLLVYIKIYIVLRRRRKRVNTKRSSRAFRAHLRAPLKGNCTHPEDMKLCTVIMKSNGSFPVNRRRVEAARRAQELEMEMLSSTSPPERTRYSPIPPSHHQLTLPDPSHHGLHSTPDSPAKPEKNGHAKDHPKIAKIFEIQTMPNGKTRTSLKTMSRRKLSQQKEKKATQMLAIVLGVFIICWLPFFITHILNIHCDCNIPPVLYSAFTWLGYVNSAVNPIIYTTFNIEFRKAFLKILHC
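DiscoveRx PathHunter D2 beta-arrestin cells (2,100/well) attached overnight, then compound-stimulated 90 min at 37 C in HBSS/10 mM HEPES/0.1% Tween-20 buffer; beta-galactosidase complementation read by luminescence after 1 h at ambient temperature. Dopamine 57 uM final (EC100) as control.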
D2 ag-2 = D2 dopamine receptor (human) agonism; P14416; HEK293 T-REx D2 cells, calcium flux agonist mode; activation, % at 2 µM; 0.53% of 340,000 active; AID 485358;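 active means activation over 3 SD above normal in the single-dose calcium agonist read, cut at about 30% in these data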; further: 0% is about no effect
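Calcium-flux readout, 1 cycle/sec over 180 s following compound pin transfer, in inducible HEK293 Trex D2 cells (force-coupled); dopamine controls included. Positive calcium responses during this window marked compounds as potential agonists.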
D2 PAM-1 = positive allosteric modulators of human D2 dopamine receptor; AID 485347; HEK293 T-REx D2, calcium flux, EC20 dopamine potentiation; 0.34% of 340,000 active; P14416; potentiation, % at 10 µM;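 active means potentiation over 3 SD above the plate norm, cut at about 30% in these data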; further: 0% is about no effect
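Using a no-wash calcium dye in inducible, force-coupled HEK293 Trex cells expressing D2, we tracked fluorescence each second for 180 s after compound, then for 180 s after EC20 dopamine to detect augmented signalling.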
D2 PAM-2 = positive allosteric modulators of human D2 dopamine receptor; P14416; DiscoveRx D2 beta-arrestin cells, luminescence, 90 min; 100% = 57 uM dopamine signal; potentiation, % (concentration not given with the values); 0.23% of 360,000 active; AID 624464; in the data active means potentiation above about 50%; inconclusive means mostly about 30% to 49%
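PathHunter D2 cells, attached overnight at 37 deg C, received compound in DMSO plus dopamine at EC20 (50 nM final) for 90 min at 37 deg C. Beta-arrestin recruitment was read as luminescence after 1 h with detection reagent at ambient temperature.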
D2 antag = D2 dopamine receptor (human) antagonism. HEK293 TREx D2 cells, calcium flux, dopamine EC80. inhibition, % at 10 µM. 2% of 340,000 active. AID 485344; in the data active means inhibition above about 30%; inactive means below that, where a call was filed; further: 0% is about no effect
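Read-out: kinetic calcium fluorescence (1 cycle/s) in inducible HEK293 T-REx D2 cells after an EC80 dopamine addition that followed 180 s compound preincubation. Loss of the dopamine response indicates antagonism.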
* = called active by the depositor; u = inconclusive; x = no result shown. Rows were chosen to be rich in hits. Some 2.4% of all compounds tested hit in one or more screens of this group.

SMILES | D2 ag-1 | D2 ag-2 | D2 PAM-1 | D2 PAM-2 | D2 antag
O=C1NCCN(Cc2ccc(F)cc2)C1=O | x | -1 | 3 | x | x
Cc1nc(N2CCCC2)ncc1C(=O)Nc1ccccc1 | x | 0 | 6 | x | x
CC1CN(c2c3c(nc4ncnn24)CCCC3)CC(C)O1 (stereo not drawn) | -3 | 1 | 32* | -22 | -2
CCOC(=O)N1CCC(N2CCCC(C(=O)c3cccc(OC(C)C)c3)C2)CC1 (stereo not drawn) | -1 | -2 | 12 | -5 | 18
Cc1ccn(CCSCC(=O)O)n1 | 4 | 0 | -9 | 8 | 11
CCN(CC)CCNC(=O)C(=O)NCC1OCCN1S(=O)(=O)c1ccc([N+](=O)[O-])cc1 (stereo not drawn) | 9 | 2 | -12 | 50* | -2
COc1ccc(CCN(Cc2cc3cccc(C)c3[nH]c2=O)C(=O)NC2CCCCC2)cc1OC | 1 | 0 | 19 | -1 | 31*
O=C(NCC(c1ccco1)N1CCCC1)c1cn(Cc2ccccc2)nc1-c1ccccc1 (stereo not drawn) | 0 | 0 | -5 | -23 | -6
CC(C)Cc1ccc(S(=O)(=O)NCc2nc3cccnc3n2Cc2ccccc2)cc1 | x | 1 | 12 | x | x
CC(C)(C)NC(=O)C1c2ccccc2Oc2ccccc21 | -4 | 0 | 12 | 7 | 47*
COC(=O)C1(C(F)(F)F)N=C(C(F)(F)F)Nc2ccc(Cl)cc21 (stereo not drawn) | 2 | x | x | -10 | x
COc1ccc(Br)cc1/C=N/NC(=O)C[n+]1ccccc1 | -6 | 1 | -20 | -8 | 40*
Cc1ccc(N2CC(C(=O)OCc3ccc([N+](=O)[O-])cc3)CC2=O)cc1 (stereo not drawn) | -1 | 0 | 31* | -2 | -16
CCCCN1C(=O)/C(=C/C=C2\Oc3ccccc3N2CC)SC1=S | 2 | 61* | -5 | -8 | -7
Cn1nnc2c(N3CCN(c4ccccc4F)CC3)ncnc21 | x | x | 16 | x | x
COC(=O)[C@H](CC(C)C)NS(=O)(=O)c1ccccc1 | -2 | -2 | 3 | -9 | 17
CC(=O)c1cccc(NC(=O)c2nc(-c3ccccc3)n(-c3cccc(Cl)c3)n2)c1 | x | -1 | -20 | x | x
COc1ccc(CNc2nc3ccccc3n2CCN2CCCCC2)c(OC)c1 | -6 | 7 | -20 | -44 | 0
CCCNC(=O)Cn1ncc2c3ccccc3n(CCC)c2c1=O | x | -3 | 5 | x | x
Cc1ccc(CC(=O)NCc2cccnc2)cc1 | x | 1 | 4 | x | 67*
O=C(NCc1ccc(F)cc1)c1cccc(N2CCCS2(=O)=O)c1 | x | 0 | -1 | x | x
O=C(COC(=O)c1ccccc1SCC(=O)N1CCCC1)Nc1ccccc1C(F)(F)F | -4 | -1 | 1 | -22 | 31*
COc1ccc2c(c1)cc1c(=O)n(CC(=O)NC(C)C)nc(C)n12 | x | 0 | 2 | x | x
CCN(CC)S(=O)(=O)c1ccc(Cl)c(C(=O)Nc2ccc(Cl)cc2[N+](=O)[O-])c1 | 12 | -1 | 3 | 63* | -9
Cc1ccc(C)c(N2CCN(CCCNC(=O)Cn3cccc3C(=O)c3ccccc3)CC2)c1 | -2 | 0 | -46 | -26 | 41*
SMILES | D2 ag-1 | D2 ag-2 | D2 PAM-1 | D2 PAM-2 | D2 antag
C=CCn1c(=O)[nH]c2nc3cc(N=CN(C)C)c(C)cc3nc2c1=O | -4 | 30* | 4 | -11 | -6
CCC(=O)Nc1sc2c(c1C(=O)Nc1ccccc1C)CCC(C)C2 (stereo not drawn) | x | 0 | 2 | x | x
CCN1/C(=C/c2ccc3cc(C)ccc3[n+]2CC)Sc2cc(C)ccc21 | -5 | 15 | 6 | -1 | 35*
CCCCCOc1ccc(Br)cc1/C(C)=N/NC1=NCCN1 | -5 | 0 | -11 | -16 | 18
Cc1cccc(C(=O)Nc2cccc(C(=O)N/N=C/c3ccc4c(c3)OCO4)c2)c1 | 2 | -1 | 0 | -5 | 37*
O=C(NC1CCCCC1)c1ccc2c(c1)OCCO2 | 2 | -1 | 0 | 2 | 5
CCOC(=O)/C(=C\c1ccc(N2CCC(c3ccccc3)=N2)cc1)C(C)=O | 0 | x | x | -19 | x
CC(C)(C)c1nn(-c2ccccc2)c2nc(Cl)c(C=O)cc12 | 3 | -1 | 4 | -1 | 32*
CC1CCN(C(=O)CN2c3ccc(Br)cc3-c3ccccc3S2(=O)=O)CC1 | x | x | 13 | x | x
CC(=O)Nc1cc2c(cc1C(=O)c1ccc(C)cc1)OCCO2 | -3 | 1 | -6 | -2 | 34*
CCOc1ccc(C(=O)O/N=C(\N)c2ccccn2)cc1 | u | 1 | -3 | 55* | 2
CCc1nnc(SC(CC)C(=O)NCCOC)c2cc3occc3n12 (stereo not drawn) | x | x | -2 | x | x
COc1ccc(C(C)=O)cc1COC(=O)CSCC(=O)Nc1ccc(C)cc1 | -4 | -1 | -27 | -31 | 30*
CC1Cc2ccccc2N1C(=O)CSc1nnc(-c2cccc(Cl)c2)o1 (stereo not drawn) | x | -2 | -8 | x | x
Cc1cccc(NC(=O)c2nc[nH]c2C(=O)N2CCC(C)CC2)c1 | 0 | -1 | -25 | -27 | 39*
CC(C)N(Cc1ccccc1)C(=O)C1CCCN(c2ncnc3c2nc2n3CCCCC2)C1 (stereo not drawn) | 0 | -1 | -9 | -9 | 38*
Cc1ccc2c(C)c(C(=O)Nc3c(C)n(C)n(-c4ccccc4)c3=O)oc2c1C | 45* | 14 | 7 | 26 | -7
CN(C)C(=O)/C(=C\c1ccncc1)NC(=O)c1ccccc1 | -7 | -1 | 1 | 4 | 39*
O=[N+]([O-])c1ccc(C[n+]2ccc(Cc3ccccc3)cc2)cc1 | 13 | 0 | -1 | 10 | 3
CC1=C(C)CC(C(=O)NC2CCCC2)C(C(=O)O)C1 (stereo not drawn) | -2 | 0 | 5 | 0 | -4
COc1ccc(OC)c(CCNC(=O)c2ccc(NC3=NC4CS(=O)(=O)CC4S3)cc2)c1 (stereo not drawn) | -3 | 0 | 19 | -3 | 34*
CCc1nc(SCC(=O)Nc2cc(C)ccc2OC)c2c(C)c(C)sc2n1 | 1 | 0 | 5 | 0 | 44*
COCCn1c(Cc2ccccc2)nnc1SCC(=O)NC1CC1 | -6 | 2 | 12 | -4 | 32*
N=c1oc2ccc(Br)cc2cc1C(=O)NCc1ccc(F)cc1 | -4 | 0 | -4 | -8 | 9
CCOc1ccccc1NC(=O)c1cccc(NC2=NC3CS(=O)(=O)CC3S2)c1 (stereo not drawn) | -4 | 0 | 3 | 0 | 0
COC(=O)Nc1ccc(S(=O)(=O)N2CCCC(C(=O)Nc3cccnc3)C2)cc1 (stereo not drawn) | 1 | -1 | 7 | -10 | 43*
COc1ccc(CN2CCN(C(=O)c3cccs3)CC2)cc1 | 9 | 81* | -23 | 5 | 95*
Cc1cc(/C=C2\SC(=Nc3ccc(F)cc3)NC2=O)c(C)n1-c1ccc(S(N)(=O)=O)cc1 | -2 | 2 | 0 | -6 | 38*
